# PubChem BioAssay (NCATS)
# Results filed as inconclusive are left out. Calls of active or inactive are those of the source. Unless noted, the call rests on the fitted dose curve; in most records, active means well fitted inhibition curve with a large enough effect; inconclusive means small, poorly fitted or top-dose-only effect; inactive means flat fitted curve, though single readings scatter.
# How the values were obtained:
# [1] = qHTS drug screen for cell cycle checkpoint inhibitors in PARPi-resistant BRCA-mutant ovarian cancer cell lines. (AID 1963452; calls by dose curve); conditions: PEO1/OlaR viability, CellTiter-Glo luminescence, 96 h, stronger effect = lower value
# Outline: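 PEO1, PEO4 and PEO1/OlaR ovarian cancer cells, 600 per well, exposed 96 h at 37C to a dilution series. Viability read by CellTiter-Glo luminescence, normalized to DMSO and empty wells; activity summarized as Z-AUC.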
# [2] = qHTS profiling for inhibitors of Plasmodium falciparum proliferation (AID 504749); further: nearly all actives have a fitted effect of over 60% in size; further: potency means the concentration at half of the fitted maximal effect;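 on activity, negative = inhibition: 0% = DMSO vehicle and full inhibition = artemisinin control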; conditions: P. falciparum in erythrocytes, SYBR Green DNA, 72 h
# Outline: (§1)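 In a 72 h erythrocytic culture (37 C, humidified, 5% CO2) at 2.5% hematocrit and 0.3% starting parasitemia, compounds were tested; SYBR Green I in detergent lysis buffer stained parasite DNA overnight.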
# 3D7 = assay: as above; conditions: P. falciparum in erythrocytes, SYBR Green DNA, 72 h; series mostly up to 28.7 µM
# Outline: as §1
# 7G8 = assay: as above; conditions: P. falciparum in erythrocytes, SYBR Green DNA, 72 h; series mostly up to 28.7 µM
# Outline: as §1
# C2A = assay: as above; conditions: P. falciparum in erythrocytes, SYBR Green DNA, 72 h; series mostly up to 28.7 µM
# Outline: as §1
# CP185 = assay: as above; conditions: P. falciparum in erythrocytes, SYBR Green DNA, 72 h; series mostly up to 28.7 µM
# Outline: as §1
# CP191 = assay: as above; conditions: P. falciparum in erythrocytes, SYBR Green DNA, 72 h; series mostly up to 28.7 µM
# Outline: as §1
# CP192 = assay: as above; conditions: P. falciparum in erythrocytes, SYBR Green DNA, 72 h; series mostly up to 28.7 µM
# Outline: as §1
# AA1029 = assay: as above; conditions: P. falciparum in erythrocytes, SYBR Green DNA, 72 h; series mostly up to 28.7 µM
# Outline: as §1
# AS120 = assay: as above; conditions: P. falciparum in erythrocytes, SYBR Green DNA, 72 h; series mostly up to 28.7 µM
# Outline: as §1
# ATS189 = assay: as above; conditions: P. falciparum in erythrocytes, SYBR Green DNA, 72 h; series mostly up to 28.7 µM
# Outline: as §1
# ATS95 = assay: as above; conditions: P. falciparum in erythrocytes, SYBR Green DNA, 72 h; series mostly up to 28.7 µM
# Outline: as §1
# [3] = qHTS for identification of novel therapeutic agents for treatment of microphthalmiaassociated transcription factor (MiT) renal cell carcinoma (RCC) (AID 1963991); conditions: CellTiter-Glo, 48 h, stronger effect = lower value
# Outline: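 Three TFE3-fusion RCC lines (UOK109, UOK124, UOK145), 500 cells/well in complete medium, were treated with MIPE 4.0 compounds for 48 hours at 37 C. Viability was by CellTiter-Glo luminescence, normalized to DMSO (100%) and empty wells (0%); curves fitted over 11 concentrations.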
# [4] = measured here: PEO1 parental Z-AUC
# [5] = at 28.7 µM (top of the series), parasite line A
# [6] = at 28.7 µM (top of the series), parasite line B
# [7] = TFE3-RCC UOK109 viability, measured here: UOK109 Z-AUC
# [8] = TFE3-RCC viability, measured here: UOK124 Z-AUC
# [9] = TFE3-RCC viability, measured here: UOK145 Z-AUC
smiles,measurement,setting,value
CC(COc1ccccc1)N(CCCl)Cc1ccccc1 (stereo not drawn),Z-AUC,[1],1.41 (inactive)
same,Z-AUC,[1]; [4],1.02
same,Z-AUC,[1]; measured here: PEO4 Z-AUC,1.15
same,"activity, negative = inhibition",[2]; [5],7.32% (inactive)
same,"activity, negative = inhibition",[2]; [6],2.35% (inactive)
same,Potency,3D7,inactive
same,Potency,7G8,12.6 µM (active)
same,Potency,C2A,inactive
same,Potency,CP185,inactive
same,Potency,CP191,inactive
same,Potency,CP192,inactive
CC(C)NCC(O)c1ccc(O)c(O)c1 (stereo not drawn),Z-AUC,[1],1.31 (inactive)
same,Z-AUC,[1]; [4],0.911
same,Z-AUC,[1]; measured here: PEO4 Z-AUC,0.816
same,"activity, negative = inhibition",[2]; [5],-3.62% (inactive)
same,"activity, negative = inhibition",[2]; [6],-0.405% (inactive)
same,Potency,3D7,inactive
same,Potency,AA1029,inactive
same,Potency,AS120,inactive
same,Potency,ATS189,inactive
same,Potency,ATS95,inactive
same,Potency,C2A,inactive
same,Potency,CP185,inactive
same,Potency,CP191,inactive
same,Potency,CP192,inactive
CN(C)C(=N)N=C(N)N,z-score,[3]; [7],0.797
same,z-score,[3]; [8],1.58
same,z-score,[3]; [9],0.981
same,"activity, negative = inhibition","[2]; at 12.8 µM (top of the series), parasite line A",11.7% (inactive)
same,"activity, negative = inhibition","[2]; at 12.8 µM (top of the series), parasite line B",23.8% (inactive)
same,Potency,3D7,inactive
same,Potency,7G8,inactive
same,Potency,AA1029,inactive
same,Potency,ATS189,inactive
same,Potency,ATS95,inactive
same,Potency,C2A,inactive
same,Potency,CP185,inactive
same,Potency,CP191,inactive
Clc1ccc2c(c1)C(N1CCNCC1)=Nc1ccccc1O2,z-score,[3]; [7],0.826
same,z-score,[3]; [8],0.445
same,z-score,[3]; [9],0.654
same,"activity, negative = inhibition",[2]; [5],-18.9% (inactive)
same,Potency,3D7,inactive
same,Potency,C2A,inactive
same,Potency,CP185,inactive
same,Potency,CP192,inactive
O=C(c1ccc(F)cc1)C1CCN(CCn2c(=O)[nH]c3ccccc3c2=O)CC1,z-score,[3]; [7],0.795
same,z-score,[3]; [8],0.577
same,z-score,[3]; [9],0.595
same,"activity, negative = inhibition",[2]; [5],5.58% (inactive)
same,"activity, negative = inhibition",[2]; [6],9.97% (inactive)
same,Potency,3D7,inactive
same,Potency,7G8,5.01 µM (active)
same,Potency,AA1029,inactive
same,Potency,AS120,inactive
same,Potency,ATS189,inactive
same,Potency,ATS95,inactive
same,Potency,C2A,inactive
same,Potency,CP185,inactive
same,Potency,CP192,inactive
Cn1ccc2cc3c(cc21)CCN3C(=O)Nc1cccnc1,Z-AUC,[1],0.66 (inactive)
same,Z-AUC,[1]; [4],0.473
same,Z-AUC,[1]; measured here: PEO4 Z-AUC,0.355
same,Potency,7G8,8.91 µM (active)
CN(C)CCCN1c2ccccc2CCc2ccc(Cl)cc21,Z-AUC,[1],-0.0245 (inactive)
same,Z-AUC,[1]; [4],-0.498
same,Z-AUC,[1]; measured here: PEO4 Z-AUC,-0.622
same,"activity, negative = inhibition",[2]; [5],-15.4% (inactive)
same,"activity, negative = inhibition",[2]; [6],-29.1% (inactive)
same,Potency,3D7,inactive
same,Potency,7G8,5.01 µM (active)
same,Potency,C2A,inactive
same,Potency,CP185,inactive
CCCCc1oc2ccccc2c1C(=O)c1cc(I)c(OCCN(CC)CC)c(I)c1,Z-AUC,[1],-0.673 (inactive)
same,Z-AUC,[1]; [4],-0.649
same,Z-AUC,[1]; measured here: PEO4 Z-AUC,-0.00161
same,Potency,[2]; parasite line A,4.47 µM (active)
same,Potency,[2]; parasite line B,2.82 µM (active)
same,Potency,7G8,3.16 µM (active)
same,Potency,AA1029,6.31 µM (active)
same,Potency,AS120,3.55 µM (active)
same,Potency,ATS189,5.62 µM (active)
same,Potency,ATS95,5.01 µM (active)
same,Potency,C2A,10 µM (active)
same,Potency,CP185,8.91 µM (active)
same,Potency,CP191,8.91 µM (active)
Cc1cn([C@H]2C=C[C@@H](CO)O2)c(=O)[nH]c1=O,z-score,[3]; [7],0.266
same,z-score,[3]; [8],0.139
same,z-score,[3]; [9],0.201
same,"activity, negative = inhibition",[2]; [5],2.38% (inactive)
same,"activity, negative = inhibition",[2]; [6],-3.42% (inactive)
same,Potency,3D7,inactive
same,Potency,7G8,inactive
same,Potency,AA1029,inactive
same,Potency,AS120,inactive
same,Potency,ATS189,inactive
same,Potency,ATS95,inactive
same,Potency,C2A,inactive
same,Potency,CP185,inactive
same,Potency,CP191,inactive
same,Potency,CP192,inactive
O=C(c1ccc(OCCN2CCCCC2)cc1)c1c(-c2ccc(O)cc2)sc2cc(O)ccc12,Z-AUC,[1],0.6 (inactive)
same,Z-AUC,[1]; [4],0.409
same,Z-AUC,[1]; measured here: PEO4 Z-AUC,0.0416
same,Potency,[2]; parasite line A,2.82 µM (active)
same,Potency,[2]; parasite line B,11.2 µM (active)
same,Potency,3D7,2 µM (active)
same,Potency,7G8,2.51 µM (active)
same,Potency,AA1029,11.2 µM (active)
same,Potency,AS120,2.82 µM (active)
same,Potency,C2A,10 µM (active)
same,Potency,CP191,5.01 µM (active)
CC(CCc1ccc(O)cc1)NCCc1ccc(O)c(O)c1 (stereo not drawn),"activity, negative = inhibition",[2]; [5],7.14% (inactive)
same,"activity, negative = inhibition",[2]; [6],-3.6% (inactive)
same,Potency,3D7,inactive
same,Potency,AA1029,inactive
same,Potency,AS120,inactive
same,Potency,ATS189,inactive
same,Potency,ATS95,inactive
same,Potency,C2A,inactive
same,Potency,CP185,inactive
same,Potency,CP191,inactive
same,Potency,CP192,inactive
Cc1cn([C@H]2C[C@H](N=[N+]=[N-])[C@@H](CO)O2)c(=O)[nH]c1=O,"activity, negative = inhibition",[2]; [5],-7.84% (inactive)
same,"activity, negative = inhibition",[2]; [6],9.23% (inactive)
same,Potency,3D7,inactive
same,Potency,7G8,inactive
same,Potency,AA1029,inactive
same,Potency,AS120,inactive
same,Potency,ATS189,inactive
same,Potency,ATS95,inactive
same,Potency,C2A,inactive
same,Potency,CP185,inactive
same,Potency,CP191,inactive
same,Potency,CP192,inactive
CC(C)(Oc1ccc(C2CC2(Cl)Cl)cc1)C(=O)O (stereo not drawn),Z-AUC,[1],-0.348 (inactive)
same,Z-AUC,[1]; [4],-0.606
same,Z-AUC,[1]; measured here: PEO4 Z-AUC,-0.292
same,"activity, negative = inhibition",[2]; [5],-6.79% (inactive)
same,"activity, negative = inhibition",[2]; [6],2.45% (inactive)
same,Potency,3D7,inactive
same,Potency,AA1029,inactive
same,Potency,AS120,inactive
same,Potency,ATS189,inactive
same,Potency,ATS95,inactive
same,Potency,C2A,inactive
same,Potency,CP185,inactive
same,Potency,CP191,inactive
same,Potency,CP192,inactive
COc1ccccc1OCCNCC(O)COc1cccc2[nH]c3ccccc3c12 (stereo not drawn),z-score,[3]; [7],0.499
same,z-score,[3]; [8],0.302
same,z-score,[3]; [9],0.158
same,Potency,7G8,8.91 µM (active)
same,Potency,AA1029,8.91 µM (active)
same,Potency,AS120,3.98 µM (active)
same,Potency,ATS95,12.6 µM (active)
same,Potency,C2A,10 µM (active)
same,Potency,CP192,inactive
